From PubChem BioAssay (NCI) come the findings set out here.

What all share (experiment): NCI-60 one-dose screen, 48 h (100 = growth as untreated, 0 = no growth, -100 = all killed)
What all share (conditions): 10 µM unless noted

Assay [1] deals with DU-145 prostate.
The test system of assay [2] is K-562 leukemia.
Assay [3] concerns MALME-3M melanoma.
Assay [4] deals with MDA-MB-231 breast.
In assay [5] the test system is RXF 393 renal.
In assay [6] the test system is SF-268 CNS.
The test system of assay [7] is SF-295 CNS.
For assay [8], the system named is SF-539 CNS.
The subject of assay [9] is UACC-257 melanoma.
The test system of assay [10] is M14 melanoma.
For assay [11], the system named is HCT-15 colon.
In assay [12] the test system is HT29 colon.
Assay [13] has as its system SNB-75 CNS.
Assay [14] relates to SNB-19 CNS.
Assay [15] concerns U251 CNS.
The subject of assay [16] is SK-MEL-5 melanoma.
For assay [17], the system named is UACC-62 melanoma.
Assay [18] deals with LOX IMVI melanoma.
In assay [19] the test system is SK-MEL-28 melanoma.

Structures are written as SMILES. The panel holds about 83,000 compounds, 20% with a hit somewhere; the sample as a whole holds those more often.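 Cells were grown in 96-well plates and exposed to the test compound at a single concentration for 48 hours; results are reported as percent growth, with values below 10 considered active.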 Unmarked numbers belong to inactive results. Active and inactive are the calls of the source.

`Cn1cc(-c2nonc2-c2cn(C)c3ccc(F)cc23)c2cc(F)ccc21`: the growth in assay [1] was 81.1%; in [2], 12.6%; in [3], 49.5%; in [4], 82.3%; in assay [5], 46.7%; in assay [6] it was 71.3%. Besides, the growth in assay [7] is 56.4%; in [8], 66.1%; in [9], 71.7%; in [10], 31.4%; in [11] it was 30.8%; in assay [12], 12.3%. Moreover, the growth was 53.8% in assay [13]; 60.1% in assay [14]; 45.2% in assay [15]; 51.4% in assay [16]; 50.6% in assay [17]; 57.9% in [18]. The growth in [19] was 69%.

`C(=N/Nc1ncc(-c2cc3cc(-c4ccccc4)ccc3o2)s1)/c1cccs1`: the growth in assay [1] is 97.2%; in assay [2], 96.6%; in assay [3], 97.8%; in assay [4], 109%; in assay [5], 129%; in assay [6] it was 102%. Also, the growth was 98.1% in [7]; 99.6% in [8]; 102% in assay [9]; 111% in assay [10]; 99.2% in assay [11]; 99.6% in assay [12]. Besides, the growth in assay [13] was 100%; in assay [14], 99.3%; in [15] it was 99.5%; in assay [16] it was 96.8%; in assay [17] it was 90.7%; in [18], 98.7%. For the same compound, the growth in [19] is 96.1%.

As to `O=C1CC[C@H](c2ccc(O)c3c2C(=O)[C@@H]2O[C@@H]2C3=O)c2cccc(O)c21`, the growth in assay [1] was 21.1%; in assay [2] it was 0.986% (active); in [3], 86.5%; in assay [4], 43.5%; in assay [5], 16.9%; in assay [6] it was 84.4%. For the same compound, the growth in [7] is 91.3%; in assay [8] it was 75%; in [9] it was 38%; in assay [10], 69.6%; in assay [11] it was 42.5%; in assay [12], -17.2% (active). Further, the growth in [13] is 81.3%; in [14] it was 92%; in assay [15], 78.7%; in assay [16] it was 92.6%; in [17], 39.4%; in assay [18], -62.6% (active). Also, the growth in assay [19] was -7.72% (active).

`C=C1c2nc3ccccc3n2C=C(c2cccc(Cl)c2)N1Cc1ccc(OC)cc1`: the growth is 15.3% in assay [1]; 0.532% (active) in [2]; 76.8% in assay [3]; 36.3% in [4]; 4.81% (active) in [5]; 21.7% in assay [6]. The growth in assay [7] is 2.35% (active); in assay [8] it was -15% (active); in [9], 34.4%; in assay [10] it was 22.3%; in [11], 25.7%; in assay [12], 99.1%. Also, the growth in [13] was 16.5%; in assay [14], 20.4%; in [15], 18.4%; in assay [16], -31.1% (active); in assay [17], 44.7%; in assay [18], 37.2%. Also, the growth in [19] is 67.7%.

As to `Cc1nn(-c2ccc(F)cc2)c2ncnc(Oc3ccc(NC(=O)Nc4ccc(Cl)c(C(F)(F)F)c4)cc3)c12`, the growth in [1] is 106%; in assay [2], 105%; in assay [3], 100%; in assay [4], 103%; in assay [5], 107%; in [6], 93.4%. The growth in assay [7] was 102%; in assay [8], 96.8%; in assay [9], 99.9%; in assay [10] it was 106%; in assay [11], 111%; in [12], 109%. Moreover, the growth is 88.1% in [13]; 98.9% in assay [14]; 97.9% in [15]; 99.1% in assay [16]; 96.6% in assay [17]; 99.4% in assay [18]. For the same compound, the growth in [19] was 102%.

Turning to `COc1ccc(NC2=C(Sc3nc(C)cc(C)n3)C(=O)N(Cc3ccccc3)C2=O)cc1Cl`, the growth in assay [1] is 113% [30 µM]; in assay [2], 69.7% [30 µM]; in assay [3], 95.4% [30 µM]; in [4] it was 85.4% [30 µM]; in assay [5], 50.8% [30 µM]; in assay [6], 57.8% [30 µM]. Further, the growth is 39.6% [30 µM] in assay [7]; 101% [30 µM] in [8]; 43.9% [30 µM] in assay [9]; 95.9% [30 µM] in assay [10]; 73.8% [30 µM] in assay [11]; 60.1% [30 µM] in [12]. The growth in assay [13] was 84.4% [30 µM]; in assay [14], 95.4% [30 µM]; in assay [15], 86.9% [30 µM]; in assay [16], 57.9% [30 µM]; in assay [17], 71.5% [30 µM]; in assay [18], 93.2% [30 µM]. Further, the growth in assay [19] is 103% [30 µM].

For the compound `Cc1ccc(C2=NN3C(C2)c2cc(Br)ccc2OC32CCN(Cc3ccccc3)CC2)o1` (configuration not stated), the growth is 98.8% in assay [1]; 85.3% in [2]; 103% in assay [3]; 92.3% in assay [4]; 110% in [5]; 84.4% in [6]. In addition, the growth in assay [7] is 100%; in [8] it was 101%; in assay [9], 101%; in [10], 106%; in [11] it was 85.1%; in assay [12], 107%. In addition, the growth was 79% in assay [13]; 94.9% in assay [14]; 96.3% in assay [15]; 92.1% in assay [16]; 82.3% in assay [17]; 94.4% in assay [18]. The growth in [19] is 102%.

Regarding `CC(=O)Nc1ccc(-n2c(O)c(/C=N/NC(=O)Cc3ccccc3Nc3c(Cl)cccc3Cl)sc2=S)cc1`, the growth in assay [1] was 105%; in [2] it was 94.6%; in assay [3] it was 108%; in [4], 107%; in [5], 105%; in [6], 94.4%. In addition, the growth is 99.4% in assay [7]; 98.4% in [8]; 103% in assay [9]; 103% in [10]; 103% in [11]; 104% in assay [12]. Besides, the growth in [13] was 89.6%; in assay [14], 96.4%; in assay [15], 90.4%; in [16] it was 96.2%; in [17], 95.4%; in assay [18] it was 84.2%. The growth in assay [19] is 111%.
